Laboratory results from publication PMC4336329 (PLoS ONE, 2015).
Hit rate of the full screen: of about 310,000 compounds, about 14,000 (4.5%) showed an effect of 50% or more. The effect is printed as a negative number. The sample as a whole holds a higher share of strong results than the screen did.

biological target: human ether-à-go-go-related gene (hERG) potassium channel (human, UniProt Q12809); experiment: primary screen, population patch clamp on CHO cells stably expressing hERG; higher = less effect of the substance
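Note: peak tail current of the secondary pulse compared with the same well before compound.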

human ether-à-go-go-related gene (hERG) potassium channel, sequence (Q12809 whole entry, looked up): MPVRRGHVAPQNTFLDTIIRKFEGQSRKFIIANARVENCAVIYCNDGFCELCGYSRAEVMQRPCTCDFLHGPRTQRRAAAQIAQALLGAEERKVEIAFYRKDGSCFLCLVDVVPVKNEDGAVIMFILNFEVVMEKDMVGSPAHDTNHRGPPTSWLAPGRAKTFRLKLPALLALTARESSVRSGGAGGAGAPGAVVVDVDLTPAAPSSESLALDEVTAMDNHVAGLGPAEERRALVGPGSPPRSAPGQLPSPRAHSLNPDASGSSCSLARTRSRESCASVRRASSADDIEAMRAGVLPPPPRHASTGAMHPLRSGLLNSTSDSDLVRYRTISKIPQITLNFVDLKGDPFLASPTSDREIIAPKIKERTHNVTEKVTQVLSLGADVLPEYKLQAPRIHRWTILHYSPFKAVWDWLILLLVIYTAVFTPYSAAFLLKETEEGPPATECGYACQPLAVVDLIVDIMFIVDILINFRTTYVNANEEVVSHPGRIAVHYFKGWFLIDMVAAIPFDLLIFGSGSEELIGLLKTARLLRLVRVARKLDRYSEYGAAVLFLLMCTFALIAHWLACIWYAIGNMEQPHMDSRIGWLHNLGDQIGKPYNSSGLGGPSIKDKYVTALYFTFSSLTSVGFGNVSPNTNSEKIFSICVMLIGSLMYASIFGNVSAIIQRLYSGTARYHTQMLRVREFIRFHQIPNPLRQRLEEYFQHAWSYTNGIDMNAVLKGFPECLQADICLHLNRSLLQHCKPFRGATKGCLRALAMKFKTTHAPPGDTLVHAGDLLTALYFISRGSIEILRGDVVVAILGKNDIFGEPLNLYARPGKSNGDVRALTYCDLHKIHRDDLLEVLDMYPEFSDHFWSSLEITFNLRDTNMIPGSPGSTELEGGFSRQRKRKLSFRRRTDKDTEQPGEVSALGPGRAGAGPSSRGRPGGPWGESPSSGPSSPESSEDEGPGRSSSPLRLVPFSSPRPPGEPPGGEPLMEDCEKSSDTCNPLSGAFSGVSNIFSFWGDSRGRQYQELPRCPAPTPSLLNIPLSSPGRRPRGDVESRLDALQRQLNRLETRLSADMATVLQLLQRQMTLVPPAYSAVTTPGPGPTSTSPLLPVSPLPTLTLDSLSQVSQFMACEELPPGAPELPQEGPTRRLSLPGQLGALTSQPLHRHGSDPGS

`CCOc1ccc(NC(=O)Nc2ccon2)cc1` was tested. Which “hERG current change (%, negative = inhibition) at 10uM” value did it give?
The value was 16.7%.

With `CCCCOC(=O)c1ccc(NC(=O)CSC2=Nc3ccccc3C3CC=NN23)cc1` (stereo not drawn) as the compound, how does the “hERG current change (%, negative = inhibition) at 10uM” value read?
Its value is 15.4%.

With `CCNC(=S)N1CCC(c2nc3ccccc3s2)CC1` as the compound, how does the “hERG current change (%, negative = inhibition) at 10uM” value read?
The value was -25.7%.

How did the “hERG current change (%, negative = inhibition) at 10uM” value turn out when `CCCc1nc2ccccc2c(=O)n1-c1ccc(OC)cc1` was run?
The value was 9.5%.

How did the “hERG current change (%, negative = inhibition) at 10uM” value turn out when `C(=C\c1ccccc1)/CSc1nnc(-c2ccccc2)n1Cc1ccco1` was run?
Its value is -74.7%.

With `O=C(Nc1ccc(F)cc1)c1cc2ccccc2o1` as the compound, how does the “hERG current change (%, negative = inhibition) at 10uM” value read?
Its value is 20%.

With `CCn1cc(S(=O)(=O)NCc2ccccc2Br)cn1` as the compound, how does the “hERG current change (%, negative = inhibition) at 10uM” value read?
The value was -1.6%.

`O=C(COc1ccccc1Cl)NCCNC(=O)c1cccnc1` was tested. Which “hERG current change (%, negative = inhibition) at 10uM” value did it give?
The value was -3.71%.

For `O=S(=O)(c1ccccc1)N1CCC(O)(CN2CCN(c3ccccc3)CC2)CC1`, which “hERG current change (%, negative = inhibition) at 10uM” value is on record?
Its value is 12.2%.

`O=C(/C=C/c1ccccc1)Nc1nnc(SCC(=O)c2ccc3ccccc3c2)s1` was tested. Which “hERG current change (%, negative = inhibition) at 10uM” value did it give?
The value was 4.75%.

How did the “hERG current change (%, negative = inhibition) at 10uM” value turn out when `Cc1nn(-c2ccccc2)c(C)c1/C=N/NC(=O)CSc1nnc(-c2ccccc2)n1-c1ccc(Cl)cc1` was run?
Its value is 5.46%.

For `O=C(COC(=O)CSc1ccc([N+](=O)[O-])cc1)NCCc1ccccc1`, which “hERG current change (%, negative = inhibition) at 10uM” value is on record?
The value was 5.52%.

Which “hERG current change (%, negative = inhibition) at 10uM” value does the source give for `O=C(c1ccc(S(=O)(=O)c2ccccc2Cl)c([N+](=O)[O-])c1)N1CCCCCC1` here?
The value was -11%.

`COc1ccc(/C=N/NC(=O)c2ccc(NC(=O)c3ccccc3Br)cc2)cc1` was tested. Which “hERG current change (%, negative = inhibition) at 10uM” value did it give?
Its value is 6.43%.

How did the “hERG current change (%, negative = inhibition) at 10uM” value turn out when `CCCN(CCC)CCCNC(=O)c1cc2cc3ccc(Cl)cc3nc2o1` was run?
The value was -61%.

For `Cc1ccc(CNC(=S)NC2CCC(C(C)(C)C)CC2)cc1` (stereo not drawn), which “hERG current change (%, negative = inhibition) at 10uM” value is on record?
The value was 10.8%.

With `COc1ccc(C2C3=C(CC(C)(C)CC3=O)Oc3ncn(CC(C)C)c(=N)c32)cc1` (stereo not drawn) as the compound, how does the “hERG current change (%, negative = inhibition) at 10uM” value read?
Its value is -69.1%.

With `CCOC(=O)CSc1nnc(Cc2ccccc2)n1CC1CCCO1` (stereo not drawn) as the compound, how does the “hERG current change (%, negative = inhibition) at 10uM” value read?
The value was 5%.

`Cc1ccc(-n2cccn2)c(CN2CCCC(C(=O)c3sccc3C)C2)c1` (stereo not drawn) was tested. Which “hERG current change (%, negative = inhibition) at 10uM” value did it give?
The value was -85.4%.

For `COc1ccc(S(=O)(=O)N2CCC3(CC2)OCCN3S(=O)(=O)c2ccccc2)cc1OC`, which “hERG current change (%, negative = inhibition) at 10uM” value is on record?
The value was 0.907%.

How did the “hERG current change (%, negative = inhibition) at 10uM” value turn out when `CCOc1ccc(S(=O)(=O)N(C)CC(=O)NCc2ccc3c(c2)OCO3)cc1` was run?
The value was -64.4%.

How did the “hERG current change (%, negative = inhibition) at 10uM” value turn out when `O=C(CSc1nnc(-c2cccnc2)n1CCc1ccccc1)NCc1ccccc1` was run?
Its value is -10.9%.

With `COc1ccc(N2CCN(C3CCCN(C(=O)CSC)C3)CC2)cc1` (stereo not drawn) as the compound, how does the “hERG current change (%, negative = inhibition) at 10uM” value read?
Its value is 3.1%.

For `COc1ccc(CN(C)C(=O)CNC(=O)CNC(=O)c2ccc(Cl)cc2Cl)cc1F`, which “hERG current change (%, negative = inhibition) at 10uM” value is on record?
The value was -43.5%.

How did the “hERG current change (%, negative = inhibition) at 10uM” value turn out when `Cl.O=C(CCN1CCCCCC1)Nc1cccc(F)c1` was run?
Its value is -23.6%.

`Cn1cnnc1SCC(=O)c1ccc(O)c(O)c1` was tested. Which “hERG current change (%, negative = inhibition) at 10uM” value did it give?
Its value is 18.7%.

`Cc1ccc(-c2cnco2)cc1` was tested. Which “hERG current change (%, negative = inhibition) at 10uM” value did it give?
Its value is 11.9%.

With `CCN(CC(=O)NCc1ccc(Cl)cc1)C(=O)CSCC(=O)Nc1ccc(OC)cc1` as the compound, how does the “hERG current change (%, negative = inhibition) at 10uM” value read?
Its value is -66.7%.

For `Cc1[nH]n(-c2ccccc2)c(=O)c1C=NCC1CCCO1` (stereo not drawn), which “hERG current change (%, negative = inhibition) at 10uM” value is on record?
The value was 13.8%.

For `CCN1CCN(C(=O)/C=C/c2ccc(OC)cc2)CC1`, which “hERG current change (%, negative = inhibition) at 10uM” value is on record?
Its value is -19.1%.

For `COC(=O)c1[nH]c2ccccc2c1NC(=O)CN1CCN(Cc2ccc3c(c2)OCO3)CC1`, which “hERG current change (%, negative = inhibition) at 10uM” value is on record?
Its value is -73.7%.

How did the “hERG current change (%, negative = inhibition) at 10uM” value turn out when `CCn1ccnc1CN1CCC(n2nccc2NC(=O)CCc2ccccc2)CC1` was run?
The value was -3.91%.

How did the “hERG current change (%, negative = inhibition) at 10uM” value turn out when `Cc1ccc(/C=C2\Oc3c(ccc(O)c3CN3CCN(C)CC3)C2=O)cc1` was run?
Its value is -15%.

Which “hERG current change (%, negative = inhibition) at 10uM” value does the source give for `CCN(CC)C(=O)C1CCN(Cc2ccc(Br)cc2)CC1.O=C(O)C(=O)O` here?
The value was -51.4%.

Which “hERG current change (%, negative = inhibition) at 10uM” value does the source give for `CC(=O)N1CCc2cc(S(=O)(=O)NC(CC(C)C)C(=O)N3CCn4c3nc3ccccc34)ccc21` (stereo not drawn) here?
The value was -60%.

Which “hERG current change (%, negative = inhibition) at 10uM” value does the source give for `O=C(CSc1nnc2c(n1)[nH]c1ccc(F)cc12)N1CCOCC1` here?
The value was 5.63%.

With `C/C(=N\NC(=S)NCC(C)(C)C)c1cc(F)cc(F)c1O` as the compound, how does the “hERG current change (%, negative = inhibition) at 10uM” value read?
The value was 17.2%.

`COc1cc(NC(=O)c2ccc(NS(=O)(=O)c3c(C)noc3C)cc2)cc(OC)c1` was tested. Which “hERG current change (%, negative = inhibition) at 10uM” value did it give?
Its value is 1.03%.

How did the “hERG current change (%, negative = inhibition) at 10uM” value turn out when `COC(=O)Cc1ccc(NC(=O)c2ccc3c(c2)C(=O)N(Cc2ccco2)C3=O)cc1` was run?
Its value is -2.43%.

How did the “hERG current change (%, negative = inhibition) at 10uM” value turn out when `O=c1[nH][nH]cc1C=Nc1ccc(Oc2ccccc2)cc1` was run?
The value was 11.6%.

For `COc1cccc(C2CC(c3ccccc3Cl)n3nnnc3N2)c1` (stereo not drawn), which “hERG current change (%, negative = inhibition) at 10uM” value is on record?
The value was -12.1%.

For `O=C(NCc1ccccc1)c1onc(CSc2ccc(F)cc2)c1C(=O)NCc1ccccc1`, which “hERG current change (%, negative = inhibition) at 10uM” value is on record?
Its value is 1.49%.

For `CCOC(=O)N1CCN(CCC(=O)Nc2cccc(C)c2)CC1.Cl`, which “hERG current change (%, negative = inhibition) at 10uM” value is on record?
Its value is 1.45%.

Which “hERG current change (%, negative = inhibition) at 10uM” value does the source give for `CC(C)(C)n1nnnc1C(c1ccc(F)cc1)N1CCN(Cc2ccc3c(c2)OCO3)CC1` (stereo not drawn) here?
Its value is -37.8%.

With `Cc1ccccc1Cn1cc(S(=O)(=O)c2ccc(C(C)C)cc2)c(=O)c2cc3c(cc21)OCO3` as the compound, how does the “hERG current change (%, negative = inhibition) at 10uM” value read?
The value was -20.2%.

Which “hERG current change (%, negative = inhibition) at 10uM” value does the source give for `COc1cccc(CC2(CO)CCN(S(=O)(=O)N(C)C)CC2)c1` here?
Its value is 11.9%.

Which “hERG current change (%, negative = inhibition) at 10uM” value does the source give for `Nn1c(SCC(=O)N2CCN(S(=O)(=O)c3ccccc3)CC2)nnc1-c1cccs1` here?
The value was -10.1%.

`CCc1ccc(NC(=S)N(CCCN2CCOCC2)Cc2ccco2)cc1` was tested. Which “hERG current change (%, negative = inhibition) at 10uM” value did it give?
The value was -12.6%.

For `Cc1cc(N/N=C/c2ccccc2F)c2ccccc2n1`, which “hERG current change (%, negative = inhibition) at 10uM” value is on record?
The value was 9.06%.

With `Cc1ccsc1C(=O)C1CCCN(Cc2ccccc2O)C1` (stereo not drawn) as the compound, how does the “hERG current change (%, negative = inhibition) at 10uM” value read?
Its value is -48.1%.

How did the “hERG current change (%, negative = inhibition) at 10uM” value turn out when `Cc1ccc(CNC(=O)C2CC(c3cc(C(F)(F)F)cc(C(F)(F)F)c3)=NO2)o1` (stereo not drawn) was run?
Its value is -12.1%.

With `COc1cccc(CC2(CO)CCCN(Cc3ccccc3Cl)C2)c1` (stereo not drawn) as the compound, how does the “hERG current change (%, negative = inhibition) at 10uM” value read?
Its value is -31.2%.

Which “hERG current change (%, negative = inhibition) at 10uM” value does the source give for `CCN(CC)S(=O)(=O)c1ccc(C(=O)NCCCN=C2NS(=O)(=O)c3ccccc32)cc1` here?
The value was -5.24%.

Which “hERG current change (%, negative = inhibition) at 10uM” value does the source give for `Cc1cccc2c(N)c3c(nc12)N(C)CC3.O=C(O)C(=O)O` here?
Its value is -23.1%.

With `c1ccc(Cn2cc(CN3CCCCO3)c(-c3ccc4c(c3)OCO4)n2)cc1` as the compound, how does the “hERG current change (%, negative = inhibition) at 10uM” value read?
The value was -1.3%.

For `CCCN1CCN(CC(=O)Nc2cc(OCC)ccc2OCC)CC1.Cl`, which “hERG current change (%, negative = inhibition) at 10uM” value is on record?
The value was -57.6%.

`COc1ccc(CCNC(=O)CNCC2CCCO2)cc1OC.O=C(O)C(=O)O` (stereo not drawn) was tested. Which “hERG current change (%, negative = inhibition) at 10uM” value did it give?
Its value is 14.1%.

How did the “hERG current change (%, negative = inhibition) at 10uM” value turn out when `COc1cccc(NC(=O)CCCN2C(=O)C3CC=CCC3C2=O)c1` (stereo not drawn) was run?
Its value is -2.79%.

With `O=C(CSc1nc2nn(-c3ccccc3)c(=O)c-2c2n1CCCCC2)NCCCc1ccccc1` as the compound, how does the “hERG current change (%, negative = inhibition) at 10uM” value read?
The value was -63.1%.

For `CCOC(=O)C1CCCN(c2nc3ccccc3nc2C(C#N)C(=O)OCC)C1` (stereo not drawn), which “hERG current change (%, negative = inhibition) at 10uM” value is on record?
Its value is -14%.
